Reference: PubChem BioAssay (NCATS)
Results filed as inconclusive are left out. Calls of active or inactive are those of the source. Unless noted, calls come from the whole dose curve; as a rule, active = well fitted curve in the direction sought with a large enough effect; inconclusive = small, poorly fitted or top-dose-only effect, or another doubt; inactive = no such curve, though single readings can be large; an effect the other way counts as inactive or inconclusive.

Legend:
[1] = Stat Signaling Pathway (AID 446; active = well fitted curve in either direction with a large enough effect, not every such curve was filed as active;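 note: ME-180 cervical cancer cells given 40 pM IL-6 alongside compound; SIE-controlled beta-lactamase reporter measured as 460/530 nm FRET emission ratio; % is set by controls: 0 for no effect and ±100 for the full control effect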)
Outline: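 Overnight-plated ME-180 cells bearing a STAT Inducible Element beta-lactamase reporter; 5 h co-exposure to compound and 40 pM IL-6; values normalized to 300 pM IL-6 and 125 nM JAK inhibitor controls.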

[2] = target: Glucocorticoid receptor (Homo sapiens) (UniProt P04150); assay: GR-GFP Redistribution (AID 450;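 active = compounds whose dose series gives a full or clear partial fitted curve of increased nuclear translocation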; note: potency is the fitted concentration of half-maximal effect); settings: U2OS GR-GFP nuclear translocation, laser cytometry, 2 h
[3] = target: Glucocorticoid receptor (Homo sapiens) (UniProt P04150); assay: GR-EFC Redistribution (AID 451; calls by dose curve; note: potency is the fitted concentration of half-maximal effect); settings: CHO-K1 GR-EFC translocation, beta-gal luminescence, 2 h
Outline: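 Translocation of GR-ED fusion to nuclear EA restores b-gal, read by luminescence after 1 h room-temperature detection. Engineered CHO-K1 biosensor cells, 1,000/well, exposed 2 h at 37 C to titrations up to 46 uM final.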

[4] = target: Mitogen-activated protein kinase 10 (Mus musculus) (UniProt Q61831); assay: JNK3 AlphaScreen Assay (AID 530; active = well fitted curve in either direction with a large enough effect, not every such curve was filed as active;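 note: kinase came from lysate of stimulated human HepG2 cells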; note: potency is the fitted concentration of half-maximal effect)
Outline: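 Kinase buffer: 20 mM Tris-HCl pH 7.6, 10 mM MgCl2, 1 mM DTT, 0.1 mM Na3VO4, 0.01% Tween-20; ATP 10 uM. Substrate biotin-GST-cJun(1-79), enzyme from activated HepG2 lysates. Detection by Ser73 phospho-antibody AlphaScreen.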

[5] = Cell Viability - N2a (AID 540);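 note: cells exposed to compound for 40 h at 37 °C; plate controls were DMSO alone for no effect and tamoxifen control for full effect; nearly all actives have a fitted effect of over 45% in size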
Outline: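 In this qHTS cytotoxicity screen, ATP-dependent luciferase luminescence reports viable N2a cells after a 40 hr compound exposure in complete culture medium. Potencies are AC50 values from standard Hill equation fits.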

[6] = Cell Viability - NIH 3T3 (AID 541); settings: NIH 3T3 cell viability, qHTS; activity change, negative = cytotoxicity: at 92.2 µM (top of the series);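 note: cells exposed to compound for 40 hours; plate controls were DMSO alone for no effect and tamoxifen positive control for full effect; nearly all actives have a fitted effect of over 25% in size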
Outline: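 In this cytotoxicity screen, acute toxicity is scored as an ATP drop measured by CellTiter-Glo in NIH 3T3 fibroblasts following a 40 hr, 37 °C incubation with compound.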

[7] = Cell Viability - HUV-EC-C (AID 542);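 note: cells exposed to compound for 40 hours; % is set by controls: 0 for no effect and ±100 for the full control effect; nearly all actives have a fitted effect of over 35% in size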
Outline: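 Concentration-dependent ATP loss in HUV-EC-C cells is the measure. Exposure lasts 40 hr at 37 °C; luminescence follows CellTiter-Glo addition, and Hill fits give AC50.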

[8] = Cell Viability - H-4-II-E (AID 543);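 note: cells exposed to compound for 40 hours; % is set by controls: 0 for no effect and ±100 for the full control effect; nearly all actives have a fitted effect of over 35% in size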
Outline: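 AC50 from Hill-modelled qHTS concentration-response curves. H-4-II-E rat hepatoma cells in complete medium, 40 hr exposure at 37 °C, viability by CellTiter-Glo ATP luminescence.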

[9] = Cell Viability - SH-SY5Y (AID 544); settings: SH-SY5Y neuroblastoma cell viability; viability change, negative = cytotoxic: at 92.2 µM (top of the series);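 note: cells exposed to compound for 40 hours; nearly all actives have a fitted effect of over 55% in size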
Outline: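 Quantitative HTS in SH-SY5Y neuroblastoma cells, 40 hr treatment at 37 °C, ATP content by luciferase luminescence; AC50 from Hill fits.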

[10] = Cell Viability - Renal Proximal Tubule (AID 545);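 note: cells exposed to compound for 40 hours; nearly all actives have a fitted effect of over 40% in size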
Outline: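 Primary rat renal proximal tubule cells (1000/well) were treated with compounds for 40 hr at 37 °C in complete medium. Intracellular ATP was measured by CellTiter-Glo luminescence, and AC50 values came from Hill-equation fits of concentration-response data.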

[11] = Cell Viability - Mesenchymal (AID 546);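 note: cells exposed to compound for 40 hours before reading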
Outline: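 CellTiter-Glo luminescence (intracellular ATP, 20 min room temperature) after 40 hr compound exposure at 37 °C of 1000 glomerulus-derived human kidney mesenchymal cells/well; AC50 values obtained by fitting qHTS concentration-response data to the Hill equation.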

[12] = target: 3',5'-cyclic-AMP phosphodiesterase 4B (Homo sapiens) (UniProt Q07343); assay: qHTS Assay for Inhibitors of PDE-IV (AID 607; active = well fitted activation curve with a large enough effect in the main read-out, with a control signal flat, not every such curve was filed as active; note: % of control where 0% means no effect)
Outline: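 Live HEK293 cells with a modified cyclic nucleotide-gated (CNG) channel report intracellular cAMP via membrane-potential dye fluorescence (ex 535/em 590 nm). Endogenous PDE-IV was targeted. Compounds were tested at up to 22.9 uM final; RO 20-1724 100 uM served as control.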

[13] = Cellular Toxicity (caspase-3) HepG2 (AID 654);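 note: cells exposed to compound for 16 hours before reading; 0% = DMSO alone and 100% = caspase signal from 100 µM tamoxifen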
Outline: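 Concentration-response AC50 values reflect caspase-3/7 induction in HepG2 cells after 16 hours of compound exposure, quantified by luminescence from liberated aminoluciferin and referenced to 100 uM tamoxifen as full stimulation.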

[14] = Cellular Toxicity (caspase-3) Jurkat (AID 655); settings: Jurkat caspase-3 activation, luminescence, DMSO = 0%, tamoxifen = 100%; at 92.2 µM (top of the series);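 note: cells exposed to compound for 16 h at 37 °C before reading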
Outline: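 Jurkat cells (5000/well) in complete medium were treated with compounds for 16 hr at 37 °C, then Caspase-Glo 3/7 luminescence was read after 20 min at room temperature. Data normalized to DMSO (basal) and 100 uM tamoxifen (100%); AC50 from Hill fit.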

[15] = Cellular Toxicity (caspase-3) SHSY5Y (AID 657)
Outline: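 SH-SY5Y human neuroblastoma cells (1500/well) were treated with compounds for 16 h at 37 °C, then Caspase-Glo 3/7 luminescence was read after 1 h at room temperature. Data normalized to DMSO and 10 uM staurosporine; AC50 from Hill fits.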

[16] = Cellular Toxicity (caspase-3) BJ (AID 658);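 note: 0% = DMSO basal and 100% = 10 µM staurosporine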
Outline: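 Caspase-Glo 3/7 luminescence, read 1 hr after reagent at room temperature, in normal BJ fibroblasts exposed 16 hours at 37 °C. AC50 values from Hill-equation concentration-response, scaled between DMSO basal and 10 uM staurosporine as 100%.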

[17] = Cellular Toxicity (caspase-3) MRC-5 (AID 659);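 note: 0% = DMSO basal and 100% = 10 µM staurosporine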
Outline: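 Luminescent Caspase-Glo 3/7 read-out (1 h, room temperature) after a 16 h, 37 °C compound exposure of MRC-5 lung fibroblasts at 1500 cells/well. Concentration-response AC50 from Hill equation; 0% DMSO, 100% 10 uM staurosporine.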

[18] = Cellular Toxicity (caspase-3) Mesangial (AID 660);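 note: combined caspase 3 and 7 activity read by Caspase-Glo luminescence; cells exposed to compound for 16 h before the caspase read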
Outline: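 AC50 values come from Hill-equation fits of caspase 3/7 activation, measured as Caspase-Glo luminescence in human glomerular mesangial cells exposed to compound for 16 h at 37 °C; 100% set by 100 uM tamoxifen.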

[19] = Cellular Toxicity (caspase-3) SK-N-SH (AID 661);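 note: 0% = DMSO basal and 100% = 10 µM staurosporine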
Outline: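 Apoptosis readout in SK-N-SH neuroblastoma: Caspase-Glo 3/7 luminescence following 16 hr treatment in complete culture medium. Normalization used DMSO and 10 uM staurosporine controls.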

[20] = Cellular Toxicity (caspase-3) H-4-II-E (AID 663); settings: Potency: caspase-3 activation;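 note: cells exposed to compound for 16 hr before readout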
Outline: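 Caspase 3/7 activation measured by luminescent aminoluciferin substrate cleavage after 16 hr compound treatment of H-4-II-E cells in complete medium. Increase normalized between DMSO (basal) and 100 uM tamoxifen (100%); Hill-equation AC50 from concentration-response.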

Chain of 3',5'-cyclic-AMP phosphodiesterase 4B (Homo sapiens) (Q07343 whole entry, looked up): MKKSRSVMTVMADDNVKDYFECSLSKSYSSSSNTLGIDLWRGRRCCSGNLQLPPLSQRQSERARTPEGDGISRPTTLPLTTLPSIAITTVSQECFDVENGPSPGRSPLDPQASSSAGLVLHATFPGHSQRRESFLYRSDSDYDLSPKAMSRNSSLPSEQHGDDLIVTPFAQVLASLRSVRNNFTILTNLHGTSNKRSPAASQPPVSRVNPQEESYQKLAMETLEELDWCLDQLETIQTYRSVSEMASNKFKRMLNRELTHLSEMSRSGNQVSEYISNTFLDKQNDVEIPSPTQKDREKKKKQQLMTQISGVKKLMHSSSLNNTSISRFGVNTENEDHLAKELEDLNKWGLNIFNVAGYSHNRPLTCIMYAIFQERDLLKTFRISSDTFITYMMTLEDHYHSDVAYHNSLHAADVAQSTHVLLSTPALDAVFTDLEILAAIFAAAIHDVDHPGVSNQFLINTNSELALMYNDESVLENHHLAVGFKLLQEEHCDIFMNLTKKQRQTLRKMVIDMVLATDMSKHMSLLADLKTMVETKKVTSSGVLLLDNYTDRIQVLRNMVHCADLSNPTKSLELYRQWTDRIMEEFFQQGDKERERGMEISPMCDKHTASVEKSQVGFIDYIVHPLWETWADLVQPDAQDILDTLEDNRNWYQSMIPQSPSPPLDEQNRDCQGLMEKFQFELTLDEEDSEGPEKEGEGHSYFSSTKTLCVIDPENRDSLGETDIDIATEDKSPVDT
Chain of Glucocorticoid receptor (Homo sapiens) (P04150 whole entry, looked up, the tested form may be a part): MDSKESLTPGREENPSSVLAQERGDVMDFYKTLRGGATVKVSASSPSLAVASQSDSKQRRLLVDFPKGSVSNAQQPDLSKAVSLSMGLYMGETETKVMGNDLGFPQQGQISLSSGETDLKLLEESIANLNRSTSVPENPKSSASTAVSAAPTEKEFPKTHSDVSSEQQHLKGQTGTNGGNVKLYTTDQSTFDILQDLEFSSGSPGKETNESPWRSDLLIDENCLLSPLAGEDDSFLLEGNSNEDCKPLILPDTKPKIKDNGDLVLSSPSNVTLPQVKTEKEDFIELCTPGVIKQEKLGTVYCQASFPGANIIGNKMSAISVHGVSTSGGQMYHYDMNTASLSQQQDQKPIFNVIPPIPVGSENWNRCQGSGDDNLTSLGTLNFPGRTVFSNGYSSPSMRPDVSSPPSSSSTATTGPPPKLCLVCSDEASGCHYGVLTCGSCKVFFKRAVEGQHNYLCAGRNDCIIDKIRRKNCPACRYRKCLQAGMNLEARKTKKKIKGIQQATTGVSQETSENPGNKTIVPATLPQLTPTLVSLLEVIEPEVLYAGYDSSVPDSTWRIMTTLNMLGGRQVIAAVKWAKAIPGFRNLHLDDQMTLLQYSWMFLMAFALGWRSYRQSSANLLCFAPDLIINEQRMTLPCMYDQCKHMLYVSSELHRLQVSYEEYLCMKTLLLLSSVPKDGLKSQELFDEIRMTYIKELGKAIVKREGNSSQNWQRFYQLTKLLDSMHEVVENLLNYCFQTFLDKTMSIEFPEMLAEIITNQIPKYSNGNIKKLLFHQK

COc1ccc(C(=O)c2ccccc2)c(O)c1
inactive: outcome [1] | Potency [2] > 20.6 µM | Potency [3] > 20.6 µM | Potency [4] | Potency [5] | activity change, negative = cytotoxicity [6] -13.4% | outcome [7] | Potency [8] | viability change, negative = cytotoxic [9] -8.89% | outcome [10] | outcome [11] | outcome [12] | outcome [13] | caspase-3 activation [14] 25.4% | outcome [15] | outcome [16] | outcome [17] | outcome [18] | outcome [19] | Potency [20]

CN1CCc2cccc3c2[C@H]1Cc1ccc(O)c(O)c1-3
inactive: Potency [2] > 46 µM | Potency [3] > 46 µM | outcome [12]
active: Potency [4] 6.31 µM

CNCCCCOc1ccccc1Cc1ccccc1
inactive: Potency [2] > 46 µM | Potency [3] > 46 µM | Potency [4]

CCCCc1cc2ccccc2c(OCCN(C)C)n1
inactive: Potency [2] > 20.6 µM | Potency [3] > 20.6 µM | Potency [4]

O=C(CCCN1CC=C(n2c(=O)[nH]c3ccccc32)CC1)c1ccc(F)cc1
inactive: outcome [1] | Potency [2] > 20.6 µM | Potency [3] > 20.6 µM | Potency [4]

NC(N)=NCc1cccc(I)c1
inactive: outcome [1] | Potency [2] > 46 µM | Potency [3] > 46 µM | Potency [4] | outcome [12]

O=C(O)CCC(=O)Nc1ccc(S(=O)(=O)Nc2nccs2)cc1
inactive: outcome [1] | Potency [2] > 20.6 µM | Potency [3] > 20.6 µM | Potency [4] | outcome [12]

O=C(O)CCc1nc2ccccc2[nH]1
inactive: outcome [1] | Potency [4] | outcome [12]

CCCCCCCCNC(C)C(O)c1ccc(SC(C)C)cc1 (stereo unspecified)
inactive: Potency [2] > 20.6 µM

CC(=O)OC[C@H]1O[C@@H](n2ncc(=O)[nH]c2=O)[C@H](OC(C)=O)[C@@H]1OC(C)=O
inactive: Potency [2] > 20.6 µM

CN1CCC[C@@H]1CCO[C@](C)(c1ccccc1)c1ccc(Cl)cc1
inactive: outcome [1] | Potency [4] | outcome [12]

O=C(O)CCNC(=O)c1ccccc1
inactive: Potency [2] > 20.6 µM

O=C(c1ccc(F)cc1)C1CCN(CCn2c(=S)[nH]c3ccccc3c2=O)CC1
inactive: Potency [2] > 46 µM | Potency [3] > 46 µM | Potency [4]

CC(O)Cn1cnc2c1c(=O)n(C)c(=O)n2C (stereo unspecified)
inactive: outcome [1]

CCOC(=O)c1ccc(N)cc1
inactive: Potency [2] > 20.6 µM | Potency [3] > 20.6 µM | Potency [4] | outcome [12]

CC(C)(C)NCC(O)COc1cccc2c1C[C@H](O)[C@H](O)C2 (stereo partly specified)
inactive: Potency [2] > 20.6 µM

O=c1[nH]c(=O)n([C@H]2C[C@H](O)[C@@H](CO)O2)cc1F
inactive: Potency [2] > 20.6 µM

COc1ccccc1N1CCN(CCCCNC(=O)c2ccc(-c3ccc(C(C)=O)cc3)cc2)CC1
inactive: Potency [2] > 46 µM | Potency [3] > 46 µM

CCOc1ccccc1C(N)=O
inactive: Potency [4] | Potency [5] | activity change, negative = cytotoxicity [6] 2.98% | outcome [7] | Potency [8] | viability change, negative = cytotoxic [9] -2.76% | outcome [10] | outcome [11] | outcome [13] | caspase-3 activation [14] -0.33% | outcome [15] | outcome [16] | outcome [17] | outcome [18] | outcome [19] | Potency [20]

CCN(CC)CCNC(=O)COc1ccc(OC)cc1
inactive: Potency [2] > 20.6 µM | Potency [3] > 20.6 µM | Potency [4] | outcome [12]

CCCCNc1ccc(C(=O)OCCOCCOCCOCCOCCOCCOCCOCCOCCOC)cc1
inactive: Potency [2] > 20.6 µM | Potency [3] > 20.6 µM | Potency [4] | outcome [12]

O=C1C(O)=C(O)C(=O)C(O)=C1O
inactive: Potency [2] > 20.6 µM | Potency [3] > 20.6 µM | Potency [4] | outcome [12]

O=C1C(CCS(=O)c2ccccc2)C(=O)N(c2ccccc2)N1c1ccccc1 (stereo unspecified)
inactive: Potency [2] > 20.6 µM | Potency [3] > 20.6 µM | Potency [4] | outcome [12]

CCCc1ncc(C[n+]2ccccc2C)c(N)n1
inactive: Potency [2] > 20.6 µM | Potency [3] > 20.6 µM | Potency [4] | outcome [12]
